Sampled rows, rich in hits. Any-hit rate of the full collection: about 2.9%.
dFosB act-1: activators of mouse delta FosB homodimer | AID 493131 | P13346 | activation, % at 25 µM | hit rate 0.99% among 340,000 | purified delta FosB, TAMRA-CDK5 oligo fluorescence polarization; percent of positive-control signal above neutral wells;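 active = mean activation above about 17%, with every replicate also reaching it, limit read from the data, passing the limit was not always enough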
MEKK3 PB1 HTS: MEKK3-MEK5 PB1 interaction, increase or decrease. bead-based flow cytometry, Alexa488-MEK5 binding to MEKK3; actives lie on both sides; 0 = blocked by unlabeled MEK5, 100 = vehicle. binding response (% of control), % at 10 µM. hit rate 1.4% among 290,000. AID 1529;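 active = binding response more than 3 SD above or below the average of its plate-row segment, actives on both sides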;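 also: Alexa488 bead fluorescence after subtracting the streptavidin-only scavenger bead signal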
Target sequence (Q99759 whole entry, looked up): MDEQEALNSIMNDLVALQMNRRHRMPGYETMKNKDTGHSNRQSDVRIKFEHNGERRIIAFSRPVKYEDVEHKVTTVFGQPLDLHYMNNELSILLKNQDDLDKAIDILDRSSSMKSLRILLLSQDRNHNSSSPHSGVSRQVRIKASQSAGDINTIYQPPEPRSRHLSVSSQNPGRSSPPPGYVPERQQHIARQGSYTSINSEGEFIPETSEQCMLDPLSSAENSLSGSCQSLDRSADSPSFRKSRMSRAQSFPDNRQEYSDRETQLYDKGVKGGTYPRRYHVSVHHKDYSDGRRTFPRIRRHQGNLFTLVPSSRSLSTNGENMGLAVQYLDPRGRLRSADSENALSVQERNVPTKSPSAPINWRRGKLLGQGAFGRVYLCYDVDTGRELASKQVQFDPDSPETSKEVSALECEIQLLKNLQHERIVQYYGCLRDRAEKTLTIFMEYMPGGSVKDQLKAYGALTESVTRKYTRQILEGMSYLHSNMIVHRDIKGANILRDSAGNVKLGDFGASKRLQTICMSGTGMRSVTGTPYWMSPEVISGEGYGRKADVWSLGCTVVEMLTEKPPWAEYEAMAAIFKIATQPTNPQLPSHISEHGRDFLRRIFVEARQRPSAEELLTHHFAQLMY
DNA FID counter: displaces DNA intercalator in HCV helicase counter-screen | hit rate 0.17% among 290,000 | inhibition, % at 7.9 µM | DNA fluorescent intercalator displacement, fluorescence; in the data active = inhibition above about 37%;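 also: 0% = vehicle and 100% = reference compound; higher means more ethidium bromide displaced from hairpin DNA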
MEKK2mut PB1 HTS: signal of MEK5 binding to mutant human MEKK2 PB1 domain. hit rate 0.35% among 290,000. AID 1530. percent response, % at 10 µM. bead flow cytometry, Alexa488-MEK5 binding to MEKK2 mutant; in the data active = percent response above about 24%, passing the limit was not always enough
MEKK2 WT-MEK5: raises or lowers MEK5 binding to wildtype human MEKK2 PB1 domain; hit rate 1.1% among 290,000; bead flow cytometry, Alexa488-MEK5 binding to MEKK2 WT; actives lie on both sides; binding response (% of control), % at 10 µM; AID 1531; in the data active = binding response below about 67% or above about 130%
dFosB act-2: enhances mouse delta FosB homodimer binding to DNA; 2,400 tested, under 10 active; purified delta FosB, TAMRA-CDK5 oligo fluorescence polarization; normalised: neutral wells 0, positive control 100; activation, % at 24.9 µM; shares compounds with dFosB act-1;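 active = highest replicate activation at or above 34% and every replicate reaching that threshold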;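 also: higher polarization means more probe DNA bound by delta FosB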
* = called active by the depositor; · = not tested or not shown.

SMILES | dFosB act-1 | MEKK3 PB1 HTS | DNA FID counter | MEKK2mut PB1 HTS | MEKK2 WT-MEK5 | dFosB act-2
S=c1nc(NCc2ccc3c(c2)OCO3)c2ccccc2[nH]1 | -1 | 100 | -8 | -5 | 101 | ·
Cc1cc(NC(=O)c2ccc(Br)c([N+](=O)[O-])c2)no1 | 46* | 81 | 4 | -3 | 91 | 1
Cc1ccc(NC(=O)c2cc(NC(=O)C3CC=CCC3C(=O)O)ccc2N2CCOCC2)cc1Cl (configuration not stated) | -9 | 108 | -54 | 11 | 104 | ·
O=C(Nc1ccc(Br)cc1)c1cccc(N2C(=O)C3C4CCC(C4)C3C2=O)c1 (configuration not stated) | 20* | 107 | -6 | -1 | 111 | 6
CCC(C)NC(=O)C(Cc1ccccc1)NS(=O)(=O)c1ccc2c(c1)oc(=O)n2C (configuration not stated) | 3 | 99 | -7 | 1 | 100 | ·
O=C(CCc1nc2ccccc2s1)OCC(=O)c1ccccc1 | 3 | 96 | -20 | 7 | 102 | ·
CCc1cc2cc3c(cc2nc1SCC(=O)Nc1c[nH]c(=O)[nH]c1=O)OCO3 | 70* | 99 | -16 | -1 | 98 | -6
O=C(c1cccc(Cl)c1)N1CCN(CCCc2ccccc2)CC1 | -16 | 102 | -18 | 6 | 99 | ·
CCOC(=O)CSc1ccc(-c2nc3ccccc3[nH]2)cn1 | -8 | 93 | -6 | 2 | 97 | ·
COc1ccc(Cl)cc1N1C(=O)CC(Sc2ccccc2N)C1=O (configuration not stated) | 38* | 90 | -4 | -18 | 97 | -5
O=C(NNc1ccccc1Br)C(O)(c1cccc(C(F)(F)F)c1)c1cccc(C(F)(F)F)c1 | 1 | 101 | -2 | 2 | 116 | ·
O=C(O)Cn1c2ccccc2c2ccccc21 | 0 | 98 | 0 | -2 | 95 | ·
CCN(CC)CCn1c(=N)n(CCOc2ccccc2)c2ccccc21 | -16 | 107 | 20 | 13 | 114 | ·
O=C(c1ccc(F)cc1)n1c(NCc2ccccc2)n[nH]c1=S | 35* | 100 | -10 | 1 | 101 | -2
Cc1cc2c3c([nH]c2cc1S(=O)(=O)N1CCC2(CC1)OCCO2)CCCC3=O | -3 | 100 | -16 | 1 | 99 | ·
COc1ccc(S(=O)(=O)N(CC(=O)NCc2cccnc2)C2CCCCC2)cc1OC | 2 | 110 | -30 | 12 | 110 | ·
COc1cc(-c2cc(C(=O)Nc3cccc(C(C)=O)c3)c3ccccc3n2)cc(OC)c1OC | 28* | 102 | -39 | -2 | 96 | 2
COc1cc(OC)c(NC(=O)c2sc3ncn(CC(=O)N4CCN(c5ccccn5)CC4)c(=O)c3c2C)cc1Cl | 24* | 102 | -20 | 5 | 97 | 0
COC(=O)c1cc(NC(=O)CC2Oc3ccccc3NC2=O)cc(C(=O)OC)c1 (configuration not stated) | -17 | 101 | -23 | 4 | 108 | ·
CCOC(=O)c1ccc(NC(=O)CSc2nc(=O)n3cccc(C)c3n2)cc1 | 29* | · | · | · | · | 3
Cc1ccc2nc(SCC(=O)Nc3nnc(SCC(N)=O)s3)[nH]c2c1 | 0 | 86 | -6 | -5 | 94 | ·
CCOc1ccc2nc(NCCNC(=O)Nc3cccc(C)c3)c(C#N)cc2c1 | 9 | 95 | -1 | -7 | 90 | ·
O=C(NNC(=O)c1c(O)c2ccccc2[nH]c1=O)c1ccccc1Br | 52* | 96 | -11 | -14 | 94 | 0
O=C(Cn1nnc2c(cnn2-c2ccccc2)c1=O)NCc1cccs1 | 38* | 97 | 2 | 1 | 98 | 5
CN(C)S(=O)(=O)c1ccc(C(=O)OCC(=O)c2ccc3c(c2)NC(=O)CO3)cc1 | 27* | 105 | -2 | 7 | 103 | 1
SMILES | dFosB act-1 | MEKK3 PB1 HTS | DNA FID counter | MEKK2mut PB1 HTS | MEKK2 WT-MEK5 | dFosB act-2
CCN(CC)CCN(C(=O)c1ccc2ccccc2c1)c1nc2ccc(OC)cc2s1 | 26* | 105 | 6 | 14 | 127 | 4
CC(=O)c1cccc(NS(=O)(=O)c2ccc(N/C=C\C(=O)c3ccc(C)cc3)cc2)c1 | 23* | 102 | -7 | -5 | 99 | 0
COc1ccc(NC(=O)COC(=O)CCc2ccc(S(=O)(=O)N3CCOCC3)cc2)cc1OC | -5 | · | · | · | · | ·
Cc1cc(C)c(NC(=O)CS(=O)CC(=O)Nc2ccc(-n3cnnn3)c(C)c2)c(C)c1 (configuration not stated) | -4 | 96 | -13 | -8 | 89 | ·
COc1cc2ccccc2cc1C(=O)N(CCN(C)C)c1nc2ccc(C)cc2s1 | 40* | 100 | 14 | 9 | 135* | 2
Cn1ncc(Br)c1C(=O)N1CCN(C(=O)c2ccco2)CC1 | -2 | 94 | 0 | 0 | 95 | ·
Cc1c(C(=O)NNC(=O)c2ccccc2O)oc2ccc(Br)cc12 | 37* | · | · | · | · | 0
O=C(CN1C(=O)S/C(=C\c2ccccc2)C1=O)NNC(=O)c1ccccc1O | 48* | 101 | -6 | 1 | 100 | 4
Cn1nc(C(=O)Nc2cccc(Cl)c2)cc1C(=O)Nc1cccc(Cl)c1 | 33* | 110 | -9 | 8 | 109 | 2
O=C(Nc1ccc(F)cc1)Nc1nnc(Cc2ccccc2F)s1 | 21* | 103 | -11 | 3 | 97 | -1
Cc1ccc(C)c(NC(=O)COC(=O)c2ccc3c(c2)OCCO3)c1 | 33* | · | · | · | · | -14
O=[N+]([O-])c1ccc2c(c1)/C(=N\O)c1ccccc1-2 | 27* | 87 | 11 | -24 | 94 | 2
COCc1cc(C)nc(OCC(=O)N/N=C/c2ccc(-c3cc([N+](=O)[O-])ccc3C)o2)c1C#N | 10 | 99 | 4 | 5 | 104 | ·
C=CCn1c(=S)[nH]c2cc(C(=O)NCCc3ccc(S(N)(=O)=O)cc3)ccc2c1=O | 5 | · | · | · | · | ·
O=C(C[C@H]1C/C=C\CC[C@H](Cc2ccc(F)cc2)C(=O)O[C@H](c2ccccc2)CNC1=O)N[C@H](CO)Cc1ccccc1 | 48* | · | · | · | · | 0
COc1ccc(-c2cc(=O)oc3c(C)c(OC(C)C(=O)Nc4ccc(CN5CCOCC5)cc4)ccc23)cc1 (configuration not stated) | 43* | 104 | 21 | 3 | 116 | 7

Screening results from PubChem.
